According to PubChem BioAssay AID1159580 (chemical genetic matrix, 2015):
Values joined by “and” are separate entries in the source; they are usually repeats but may differ in a detail not shown here. Identical values can stand only once. The whole screen tested about 5,500 compounds, of which about 2,000 (36%) were called active. Not shown: some 18% with an inconclusive outcome. No stated cut-off is given here; in the data, active means normalized growth mostly below about 0.91 (no sharp cut-off); inconclusive means no clear call, values can overlap the other calls; inactive means mostly above about 0.92. The list shows a part of the results.

Assay: chemical genetic growth profiling, strain panel (AID 1159580);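 further: tested at 20 µM; growth read once vehicle control cultures reached saturation at 30 °C; 1 = growth at the plate median or of vehicle wells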
Conditions: S. cerevisiae deletion strains, growth OD

Measured: normalized growth

Cc1cc(C(C)(C)C)c(O)c(C)c1CC1=NCCN1
inactive: locus YAL013W, strain DEP1, stronger effect = lower value 0.986 and 1.02 | locus YAL021C, strain ccr4, stronger effect = lower value 1.01 | locus YAL026C, strain drs2, stronger effect = lower value 1 | locus YAL030W, strain snc1, stronger effect = lower value 1.01 | locus YAL040C, strain CLN3, stronger effect = lower value 1.01 | locus YBL061C, strain skt5, stronger effect = lower value 1.02 | locus YBR009C, strain hhf1, stronger effect = lower value 1.01 | locus YBR021W, strain FUR4, stronger effect = lower value 1 | locus YBR023C, strain chs3, stronger effect = lower value 1.02 | locus YBR171W, strain sec66, stronger effect = lower value 1.02 | locus YBR229C, strain ROT2, stronger effect = lower value 1 | locus YBR231C, strain swc5, stronger effect = lower value 0.998 | locus YBR279W, strain paf1, stronger effect = lower value 0.993 | locus YCL011C, strain gbp2, stronger effect = lower value 1.01 | locus YCL016C, strain dcc1, stronger effect = lower value 1.02 | locus YCL029C, strain bik1, stronger effect = lower value 1.02 | locus YCL061C, strain MRC1 (second series), stronger effect = lower value 1 | locus YCL061C, strain MRC1, stronger effect = lower value 1.01 | locus YCL069W, strain vba3, stronger effect = lower value 1 | locus YCR088W, strain abp1, stronger effect = lower value 1 | locus YDL005C, strain med2, stronger effect = lower value 0.998 | locus YDL035C, strain GPR1, stronger effect = lower value 1 | locus YDL040C, strain nat1, stronger effect = lower value 1 | locus YDL074C, strain BRE1, stronger effect = lower value 0.98 | locus YDL101C, strain DUN1, stronger effect = lower value 1 | locus YDL134C, strain PPH21, stronger effect = lower value 0.997 | locus YDL185W, strain tfp1, stronger effect = lower value 1.01 | locus YDL192W, strain arf1, stronger effect = lower value 1.02 | locus YDR001C, strain nth1, stronger effect = lower value 0.993 | locus YDR069C, strain doa4, stronger effect = lower value 1.01 | locus YDR101C, strain arx1, stronger effect = lower value 0.993 | locus YDR137W, strain rgp1, stronger effect = lower value 1.06 | locus YDR150W, strain NUM1, stronger effect = lower value 1 | locus YDR159W, strain sac3, stronger effect = lower value 0.991 | locus YDR162C, strain NBP2, stronger effect = lower value 0.991 | locus YDR195W, strain ref2 0.99 | locus YDR297W, strain sur2, stronger effect = lower value 1 | locus YDR318W, strain mcm21, stronger effect = lower value 1.01 | locus YDR334W, strain swr1, stronger effect = lower value 1.01 | locus YDR335W, strain msn5, stronger effect = lower value 1 | locus YDR363W, strain ESC2, stronger effect = lower value 1.01 | locus YDR388W, stronger effect = lower value 1 | locus YDR392W, strain spt3, stronger effect = lower value 0.954 | locus YDR502C, strain sam2, stronger effect = lower value 1 | locus YEL003W, strain gim4, stronger effect = lower value 0.981 | locus YEL037C, strain rad23, stronger effect = lower value 1 | locus YEL061C, strain CIN8 (second series), stronger effect = lower value 0.998 | locus YEL061C, strain CIN8, stronger effect = lower value 0.997 | locus YER002W, strain NOP16, stronger effect = lower value 0.998 | locus YER015W, strain faa2, stronger effect = lower value 0.998 | locus YER016W, strain bim1, stronger effect = lower value 1 | locus YER110C, stronger effect = lower value 1.02 | locus YER111C, strain swi4, stronger effect = lower value 1 | locus YER155C, strain BEM2 (second series), stronger effect = lower value 0.991 | locus YER155C, strain BEM2, stronger effect = lower value 0.996 | locus YER167W, strain BCK2, stronger effect = lower value 0.998 | locus YFR010W, strain ubp6, stronger effect = lower value 0.999 | locus YGL078C, strain dbp3, stronger effect = lower value 1.01 | locus YGL086W, strain mad1, stronger effect = lower value 1 | locus YGL167C, strain pmr1, stronger effect = lower value 1 | locus YGL173C, strain kem1, stronger effect = lower value 1.01 | locus YGL227W, strain vid30, stronger effect = lower value 1 | locus YGL240W, strain doc1, stronger effect = lower value 0.992 | locus YGL248W, strain PDE1, stronger effect = lower value 1 | locus YGL253W, strain hxk2, stronger effect = lower value 1.01 | locus YGR078C, strain PAC10, stronger effect = lower value 1 and 0.998 | locus YGR135W, strain pre9, stronger effect = lower value 1.01 | locus YGR229C, strain SMI1, stronger effect = lower value 1.01 | locus YGR252W, strain gcn5, stronger effect = lower value 0.967 | locus YHR013C, strain ard1, stronger effect = lower value 1.01 | locus YHR027C, strain rpn1, stronger effect = lower value 1.02 | locus YHR030C, strain SLT2, stronger effect = lower value 0.998 and 0.968 | locus YHR079C, strain IRE1 (second series), stronger effect = lower value 1.01 | locus YHR079C, strain IRE1, stronger effect = lower value 0.977 | locus YHR094C, strain hxt1, stronger effect = lower value 0.994 | locus YHR129C, strain ARP1, stronger effect = lower value 1.01 | locus YHR142W, strain chs7, stronger effect = lower value 0.997 | locus YHR200W, strain rpn10, stronger effect = lower value 0.994 | locus YIL066C, strain RNR3, stronger effect = lower value 1 | locus YIL073C, strain SPO22, stronger effect = lower value 1.04 | locus YIL125W, strain kgd1, stronger effect = lower value 1 | locus YIR030C, strain dcg1, stronger effect = lower value 1.01 | locus YJL092W, strain hpr5, stronger effect = lower value 1.01 | locus YJL095W, strain BCK1 (second series), stronger effect = lower value 1.01 | locus YJL095W, strain BCK1, stronger effect = lower value 1 and 0.981 | locus YJL115W, strain asf1, stronger effect = lower value 1 | locus YJL129C, strain trk1, stronger effect = lower value 0.993 | locus YJL134W, strain LCB3, stronger effect = lower value 0.997 | locus YJL154C, strain vps35, stronger effect = lower value 1 | locus YJL164C, strain tpk1, stronger effect = lower value 1 | locus YJL166W, strain qcr8, stronger effect = lower value 1.01 | locus YJL168C, strain set2, stronger effect = lower value 1.01 | locus YJL187C, strain SWE1 (second series), stronger effect = lower value 1 | locus YJL187C, strain SWE1, stronger effect = lower value 1 | locus YJR043C, strain POL32, stronger effect = lower value 0.982
